SMILES strings stand for the structures. “And” between values parts separate entries of the source, which are not always exact repeats. Equal entries are not always repeated. Results filed as inconclusive are left out. The source made the active and inactive calls. Unless noted, calls follow the shape of the full dose curve.

Experiment [1] can be described thus: Nuclear factor erythroid 2-related factor 2/antioxidant responsive element (Nrf2/ARE) small molecule agonists: qHTS cell viability counter screen in human keratinocytes (AID 1919968; active = well fitted curve in the direction sought with a large enough effect in the repeat runs; an effect the other way counts as inactive or inconclusive; also: nearly all actives have a fitted effect of over 55% in size). The method in brief:
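HaCaT ARE reporter line, 1,500 cells/well; 5 h settle, 37 C/5% CO2; cpd in DMSO pinned; 23 h exposure; CellTiter-Fluor, 1 h; fluorescence.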
A general note: In qHTS, concentration-response curves come from the screen itself.

Experiment [2] is described as follows: Nuclear factor erythroid 2-related factor 2/antioxidant responsive element (Nrf2/ARE) small molecule agonists: luciferase reporter gene qHTS assay in human keratinocytes (AID 1919969). Also: nearly all actives have a fitted effect of over 35% in size. Also: potency is read from the fitted curve at half-maximal effect. A general note: A reporter such as luciferase makes a cellular process visible.
Experiment [3] has as its target Gonadotropin-releasing hormone receptor (Homo sapiens) (UniProt P30968). The experiment is described as follows: Human gonadotropin-releasing hormone receptor (GnRHR) small molecule agonists, calcium flux assay in GnRHR-HEK293 cells (AID 1920063). Also: nearly all actives have a fitted effect of over 35% in size. In a few lines:
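GnRHR-HEK293, 1500 cells/well, 18 h 37 C/5% CO2; Ca dye 1 h 37 C; cpd pinned (DMSO), agonist mode; kinetic FL 480/540, 3 min, 1 s reads; 15 conc, n=3.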
(In general: Calcium flux is commonly read through the fluorescence of an indicator in the cells.)

The target in experiment [4] is KiSS-1 receptor (Homo sapiens) (UniProt Q969F8). Briefly: Human kisspeptin (KISS1R) small molecule agonists, calcium flux assay in KISS1R-HEK293 cells (AID 1920064; active = well fitted curve in the direction sought with a large enough effect in the repeat runs; an effect the other way counts as inactive or inconclusive). In a few lines: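 Stable human KISS1R HEK293 line; 18 h plating, 37 C/5% CO2; calcium dye 1 h 37 C; compound pin transfer; kinetic fluorescence Ex/Em 480/540, 3 min.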
Sequence of KiSS-1 receptor (Homo sapiens) (Q969F8 whole entry, looked up): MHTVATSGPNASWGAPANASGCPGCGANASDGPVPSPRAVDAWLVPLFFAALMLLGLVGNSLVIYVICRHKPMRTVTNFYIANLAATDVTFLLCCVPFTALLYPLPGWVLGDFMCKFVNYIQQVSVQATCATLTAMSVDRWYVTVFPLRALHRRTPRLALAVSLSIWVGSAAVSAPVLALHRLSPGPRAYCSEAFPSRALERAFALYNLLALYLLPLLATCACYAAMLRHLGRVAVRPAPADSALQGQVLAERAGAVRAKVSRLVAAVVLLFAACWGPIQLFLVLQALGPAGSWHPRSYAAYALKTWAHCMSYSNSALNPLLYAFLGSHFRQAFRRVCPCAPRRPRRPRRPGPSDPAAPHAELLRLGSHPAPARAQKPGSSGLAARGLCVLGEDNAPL
A short description of experiment [5]: G protein-coupled receptor (GPCR) small molecule agonists, calcium flux assay: HEK293 wild type cell line counter screen (AID 1920065). The method in brief:
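Kinetic fluorescence at Ex/Em 480/540, recorded every second over 3 min, served as the read-out after compound addition. Each compound was tested at 15 concentrations in triplicate on cells pre-loaded with calcium dye for 1 h.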

A short description of experiment [6]: p53 small molecule agonists, cell-based qHTS assay with human liver microsomes (AID 1963577). In a few lines:
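Fluorescence of the beta-lactamase reporter in p53RE-bla cells, detected with LiveBLAzer substrate (2 h, room temperature, dark), served as the read-out after 16 h compound exposure at 37 C with human liver microsomes and NADPH, each 0.5 mg/mL final.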

Experiment [7] can be described thus: p53 small molecule agonists, cell-based qHTS assay with rat liver microsomes (AID 1963578). In a few lines: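 Cells carrying a p53 response element–beta-lactamase reporter were plated and rested 5 h, then dosed with compound in DMSO plus rat liver microsomes and NADPH, each at 0.5 mg/mL final. After 16 h at 37 C, LiveBLAzer substrate was added for 2 h.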
A short description of experiment [8]: p53 small molecule agonists, cell-based qHTS assay with human liver microsomes: qHTS cell viability counter screen (AID 1963579). Also: nearly all actives have a fitted effect of over 45% in size. The method in brief: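 Cytotoxicity counter screen: p53RE-bla, 4,000 cells/well; 5 h settle, 37 C/5% CO2; cpd + HLM 0.5 mg/mL + NADPH 0.5 mg/mL (final); 16 h, 37 C; CellTiter-Glo, 30 min RT, luminescence.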
The nature of experiment [9]: p53 small molecule agonists, cell-based qHTS assay with rat liver microsomes: qHTS cell viability counter screen (AID 1963580). Also: nearly all actives have a fitted effect of over 45% in size. In a few lines:
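HCT-116 p53RE-bla, 4,000 cells/well, 5 h pre-incubation; cpd + rat liver microsomes 0.5 mg/mL + NADPH 0.5 mg/mL (final); 16 h, 37 C; CellTiter-Glo, 30 min RT; luminescence.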

The nature of experiment [10]: p53 small molecule agonists, cell-based qHTS assay: qHTS cell viability counter screen (AID 1963581). Also: nearly all actives have a fitted effect of over 45% in size. In a few lines:
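HCT-116 p53RE-bla cells, 4,000/well, plated 5 h before compound pin transfer; 16 h at 37 C; bla substrate 2 h RT; then CellTiter-Glo, 30 min RT, luminescence.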

Experiment [11] in a line: p53 small molecule agonists, cell-based qHTS assay (AID 1963582; active = well fitted activation curve with a large enough effect in the signal ratio in the repeat runs, not every such curve was filed as active; the % refers to the signal ratio). In a few lines: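 Reporter line: p53RE-bla. Pre-incubation 5 h, 37 C, 5% CO2; compound (DMSO, pin tool) 16 h, 37 C; B/G FRET substrate 2 h RT; fluorescence intensity read.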
A short description of experiment [12]: cAMP Responsive Elements (CRE) small molecule agonists, cell-based qHTS assay (AID 1963590). In a few lines:
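HEK 293T CRE-bla, 2,000 cells/well, 18 h preincubation 37 C/5% CO2; cpds (DMSO) pinned, 3 h; LiveBLAzer B/G FRET substrate, 2 h RT.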

A short description of experiment [13]: cAMP Responsive Elements (CRE) small molecule antagonists, cell-based qHTS assay (AID 1963591; active = well fitted inhibition curve with a large enough effect in the signal ratio in the repeat runs, not every such curve was filed as active; the % refers to the signal ratio). In a few lines: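 Beta-lactamase reporter read by FRET substrate (LiveBLAzer B/G) after 2 h at room temperature. CRE-bla HEK293T cells had received compound plus 0.25 uM (final) NKH477 for 3 h at 37 °C.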
Experiment [14] concerns the target Beta-2 adrenergic receptor (Homo sapiens) (UniProt P07550). Briefly: Adrenergic beta2 receptor (ADRB2) small molecule antagonists, cell-based qHTS assay (AID 1963592). Also: series mostly up to about 92 µM; nearly all actives have a fitted effect of over 50% in size. The method in brief: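 Cells (CHO, stable ADRB2 overexpression) incubated 18-20hr at 37C; compounds added from DMSO; agonist mix (1nM isoproterenol, 100uM IBMX, 25uM Ro-20-1724) added; 0.5hr RT; d2-cAMP and anti-cAMP-cryptate added; 1hr RT; 665/615 nm read.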

Experiment [15] shares this target. The experiment is described as follows: Adrenergic beta2 receptor (ADRB2) small molecule agonists, cell-based qHTS assay (AID 1963593).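 Also: CHO cells stably overexpressing human ADRB2.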 The method in brief: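 CHO cells stably over-expressing ADRB2 were plated overnight at 37C, then dosed with compounds plus a stimulation mix containing 100uM IBMX and 25uM Ro-20-1724 for 0.5hr at room temperature. cAMP was measured by HTRF competition, 1hr.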

Experiment [16] deals with D(2) dopamine receptor (Homo sapiens) (UniProt P14416). The experiment is described as follows: Dopamine D2 receptor (DRD2) small molecule agonists, cell-based qHTS assay (AID 1963594). Also: nearly all actives have a fitted effect of over 35% in size. In a few lines:
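cAMP accumulation in DRD2-HEK293 cells measured by HTRF after 1 h detection; compounds added 10 min before NKH477 (200nM […]) forskolin-analogue stimulation, 30 min at room temperature, with Ro20-1724 present at 0.1 mM final.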

Experiment [17] shares this target. Briefly: Dopamine D2 receptor (DRD2) small molecule antagonists, cell-based qHTS assay (AID 1963595; active = well fitted inhibition curve with a large enough effect in the signal ratio in the repeat runs, with a control signal flat; the % refers to the signal ratio). In a few lines:
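Readout: HTRF cAMP, cAMP-d2 competing with cellular cAMP for anti-cAMP cryptate, read after 1 h. Cells: DRD2-HEK293. Conditions: 0.1 mM Ro20-1724, 12 nM quinpirole, 200 nM NKH477, 30 min RT.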

The target of experiment [18] is 5-hydroxytryptamine receptor 2A (Homo sapiens) (UniProt P28223). Briefly: 5-hydroxytryptamine receptor 2A (HTR2A) small molecule agonists, cell-based qHTS assay (AID 1963587). Also: nearly all actives have a fitted effect of over 30% in size. In a few lines: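 Kinetic calcium-flux fluorescence (2 min, 1 sec intervals) after compound addition in agonist mode. HTR2A-CHO cells were cultured 18 h, then dye-loaded 1 h at 37 C.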
Sequence of 5-hydroxytryptamine receptor 2A (Homo sapiens) (P28223 whole entry, looked up): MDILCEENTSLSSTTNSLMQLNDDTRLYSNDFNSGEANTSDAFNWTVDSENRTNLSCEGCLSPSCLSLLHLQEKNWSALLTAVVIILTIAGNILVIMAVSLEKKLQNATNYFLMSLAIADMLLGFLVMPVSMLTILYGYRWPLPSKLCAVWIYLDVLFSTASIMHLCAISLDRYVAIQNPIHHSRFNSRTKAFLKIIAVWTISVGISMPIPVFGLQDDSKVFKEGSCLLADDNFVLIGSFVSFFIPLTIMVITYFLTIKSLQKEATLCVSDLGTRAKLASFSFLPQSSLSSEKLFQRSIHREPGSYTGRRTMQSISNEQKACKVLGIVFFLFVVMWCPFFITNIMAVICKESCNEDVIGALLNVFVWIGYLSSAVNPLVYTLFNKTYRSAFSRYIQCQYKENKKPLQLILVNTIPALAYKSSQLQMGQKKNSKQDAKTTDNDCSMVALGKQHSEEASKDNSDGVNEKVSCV
The target in experiment [19] is Muscarinic acetylcholine receptor M1 (Homo sapiens) (UniProt P11229). Briefly: Cholinergic receptor muscarinic 1 (CHRM1) small molecule antagonists, cell-based qHTS assay (AID 1963588). Also: nearly all actives have a fitted effect of over 40% in size. In a few lines:
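CHRM1-CHO calcium-flux assay, antagonist mode. Cells were seeded 18 h, dye-loaded 1 h at 37 C and given compound for 5 min at RT, then acetylcholine was added at 50nM. FDSS fluorescence was read 3 min; 15 concentrations, three runs.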

Experiment [20] has as its target 5-hydroxytryptamine receptor 2A (Homo sapiens) (UniProt P28223). Briefly: 5-hydroxytryptamine receptor 2A (HTR2A) small molecule antagonists, cell-based qHTS assay (AID 1963586). Also: nearly all actives have a fitted effect of over 45% in size. In a few lines: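 Antagonist-mode intracellular calcium assay: DOI (4 nM) added after 5 min compound pre-incubation at room temperature to dye-loaded HTR2A-CHO cells. Fluorescence followed for 3 min, sampled every second.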

Sequence of Gonadotropin-releasing hormone receptor (Homo sapiens) (P30968 whole entry, looked up): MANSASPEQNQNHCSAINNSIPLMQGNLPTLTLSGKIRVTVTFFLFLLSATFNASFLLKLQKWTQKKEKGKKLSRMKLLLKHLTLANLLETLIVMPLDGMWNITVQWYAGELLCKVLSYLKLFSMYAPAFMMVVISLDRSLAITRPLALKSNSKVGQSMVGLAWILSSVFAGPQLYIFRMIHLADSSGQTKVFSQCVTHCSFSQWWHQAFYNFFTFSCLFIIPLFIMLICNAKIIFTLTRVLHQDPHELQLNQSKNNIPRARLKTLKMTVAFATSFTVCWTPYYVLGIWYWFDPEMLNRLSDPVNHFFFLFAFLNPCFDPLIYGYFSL
Sequence of Muscarinic acetylcholine receptor M1 (Homo sapiens) (P11229 whole entry, looked up): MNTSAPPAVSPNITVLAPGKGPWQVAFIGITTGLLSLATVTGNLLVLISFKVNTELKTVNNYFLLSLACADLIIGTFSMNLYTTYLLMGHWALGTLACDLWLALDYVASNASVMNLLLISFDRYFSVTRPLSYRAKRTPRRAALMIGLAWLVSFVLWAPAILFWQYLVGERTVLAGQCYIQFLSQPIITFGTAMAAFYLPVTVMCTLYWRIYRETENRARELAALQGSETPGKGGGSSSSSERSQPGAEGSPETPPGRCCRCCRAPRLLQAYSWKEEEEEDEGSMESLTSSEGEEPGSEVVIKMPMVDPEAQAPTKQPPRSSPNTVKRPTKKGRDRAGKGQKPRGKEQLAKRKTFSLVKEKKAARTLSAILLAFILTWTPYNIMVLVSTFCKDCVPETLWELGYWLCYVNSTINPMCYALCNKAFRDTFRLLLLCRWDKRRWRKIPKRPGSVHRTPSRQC
Sequence of D(2) dopamine receptor (Homo sapiens) (P14416 whole entry, looked up): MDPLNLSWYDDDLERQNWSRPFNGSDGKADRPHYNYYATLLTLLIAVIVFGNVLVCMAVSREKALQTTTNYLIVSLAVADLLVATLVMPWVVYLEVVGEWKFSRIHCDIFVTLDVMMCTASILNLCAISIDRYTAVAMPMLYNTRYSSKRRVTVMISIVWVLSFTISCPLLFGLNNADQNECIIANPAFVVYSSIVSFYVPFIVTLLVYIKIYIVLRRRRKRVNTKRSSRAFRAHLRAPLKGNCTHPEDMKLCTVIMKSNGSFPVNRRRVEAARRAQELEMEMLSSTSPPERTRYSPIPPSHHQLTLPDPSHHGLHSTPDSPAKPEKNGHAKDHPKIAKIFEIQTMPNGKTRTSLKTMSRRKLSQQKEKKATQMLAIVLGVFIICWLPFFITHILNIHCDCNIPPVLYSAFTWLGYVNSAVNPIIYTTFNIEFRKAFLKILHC
Sequence of Beta-2 adrenergic receptor (Homo sapiens) (P07550 whole entry, looked up): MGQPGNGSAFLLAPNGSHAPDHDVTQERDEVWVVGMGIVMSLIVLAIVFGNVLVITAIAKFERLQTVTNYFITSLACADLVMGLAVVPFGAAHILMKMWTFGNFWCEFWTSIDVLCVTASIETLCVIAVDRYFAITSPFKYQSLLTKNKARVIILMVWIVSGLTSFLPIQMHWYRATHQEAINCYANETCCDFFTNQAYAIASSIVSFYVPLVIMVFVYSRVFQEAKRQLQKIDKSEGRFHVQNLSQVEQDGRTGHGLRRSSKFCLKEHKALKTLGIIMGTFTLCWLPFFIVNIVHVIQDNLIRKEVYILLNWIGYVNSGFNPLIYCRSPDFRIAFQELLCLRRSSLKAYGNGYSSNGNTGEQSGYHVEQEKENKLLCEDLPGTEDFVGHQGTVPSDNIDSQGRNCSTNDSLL

Take `C[C@]12C=CC(=O)C=C1CC[C@H]1[C@@H]3C[C@@H](O)[C@](O)(C(=O)CO)[C@@]3(C)C[C@H](O)[C@@]12F`: the Potency entry in experiment [1], in experiment [2], in [3], in experiment [4], in experiment [5] and in experiment [6] was “inactive” in each case. Moreover, the Potency result in [7], in [8], in [9], in [10], in experiment [11] and in experiment [12] was “inactive” in each case. Further, the Potency result in [13], in experiment [14], in [15], in experiment [16] and in [17] was “inactive” throughout.

With `O=C(O)Cc1ccccc1Nc1c(Cl)cccc1Cl`, the Potency entry in experiment [1], in experiment [2], in experiment [3], in experiment [4], in experiment [5] and in [6] was “inactive” throughout. For the same molecule, the Potency entry in [7], in [8], in experiment [9], in [10], in [11] and in experiment [12] was “inactive” in each case. In addition, the Potency entry in [13], in [14], in experiment [15] and in experiment [17] was “inactive” throughout.

As for `CN1C(=O)CC[C@H]1c1cccnc1`, the Potency entry in experiment [1], in experiment [2], in [3], in experiment [4], in experiment [5] and in [6] was “inactive” in each case. Moreover, the Potency entry in [7], in [8], in experiment [9], in [10], in experiment [11] and in [18] was “inactive” throughout. The Potency result in experiment [19], in experiment [12], in experiment [13], in experiment [14], in experiment [15] and in experiment [16] was “inactive” each time. For the same molecule, in experiment [17], the Potency entry was “inactive”.

As for `C/C=C(C)/C=C/C=C(C)C`, the Potency result in [1], in experiment [3], in [4], in [5], in [6] and in [7] was “inactive” each time. Besides, the Potency entry in experiment [8], in experiment [9], in [10], in experiment [20], in experiment [18] and in experiment [19] was “inactive” each time. Also, the Potency entry in experiment [12], in experiment [13], in experiment [14], in [15], in [16] and in [17] was “inactive” throughout. Further, the Potency in [2] was 60.4 µM (active) and 54.5 µM (active).

With `O=C(c1cc(O)c(O)c(O)c1)c1ccc(O)c(O)c1O`, the Potency result in [1], in experiment [2], in [3], in experiment [4], in experiment [5] and in [6] was “inactive” in each case. The Potency result in [7], in [8], in experiment [9], in [20], in experiment [18] and in experiment [19] was “inactive” in each case. In addition, the Potency result in experiment [12], in experiment [13], in experiment [16] and in experiment [17] was “inactive” in each case.

`O=S1(=O)CCCO1`: the Potency entry in [1], in experiment [2], in experiment [3], in [4], in experiment [5] and in [6] was “inactive” each time. In addition, the Potency result in [7], in experiment [8], in experiment [9], in experiment [11], in experiment [20] and in experiment [18] was “inactive” each time. For the same molecule, the Potency entry in experiment [19], in [13], in [14], in [15], in [16] and in experiment [17] was “inactive” in each case.

On to `OC1CCCCC1`, for which the Potency result in [1], in experiment [2], in experiment [3], in experiment [4], in experiment [5] and in experiment [6] was “inactive” each time. The Potency result in experiment [7], in experiment [8], in experiment [10], in experiment [11], in experiment [20] and in experiment [18] was “inactive” each time. Besides, the Potency result in experiment [19], in [12], in experiment [13], in experiment [14], in [15] and in experiment [16] was “inactive” throughout. For the same molecule, the Potency result in [17] was “inactive”.

These data come from PubChem BioAssay (Tox21).
